Experimental data: PubChem BioAssay

Test: modulators of CIT2-GFP expression in yeast, confirmation, S. cerevisiae, GFP fusion, cherry picks, mother/daughter gates (AID 2274)
Settings: S. cerevisiae CIT2-GFP strain, flow cytometry, 3 h; measured here: daughter cell gate; at 10 µM; stronger effect = higher value

Row | Structure (SMILES) | GFP response, % of DMSO
1 | CCOC(=O)c1ccc(NC(=O)CCc2nc(-c3ccc(C)cc3)no2)cc1 | 90.2%
2 | Cc1cccc(N2C(=O)C(Cl)=C(Nc3c(C)n(C)n(-c4ccccc4)c3=O)C2=O)c1C | 100%
3 | Cc1noc2ncnc(Sc3ccc(Cl)cc3)c12 | 101%
4 | CCN(CC)c1ccc(/C=C/c2cccc[n+]2C)c(OC)c1 | 113%
5 | CC1=NOC(=O)/C1=C\c1ccc(-c2cc(Cl)ccc2Cl)o1 | 121%
6 | CCCN(c1ccccc1F)S(=O)(=O)c1cc(-c2cc(C)no2)ccc1OC | 95.4%
7 | COc1ccccc1-c1noc(CCC(=O)Nc2cccc(C)c2)n1 | 98.3%
8 | O=C(c1ccc([N+](=O)[O-])o1)N1CCN(c2nc3ccc(F)cc3s2)CC1 | 103%
9 | COc1ccc(Br)cc1/C=C/C(=O)c1ccc(NC(C)=O)cc1 | 101%
10 | CCOc1ccc(/C=C/C(=O)c2c(O)cc(C)oc2=O)cc1 | 94%
11 | CN1CCN(C(c2ccc(C(F)(F)F)cc2)c2ccc3cccnc3c2O)CC1 (stereo not given) | 95.6%
12 | O=C(NNC(=S)NC(=O)C12CC3CC(CC(C3)C1)C2)c1ccncc1 | 124%
13 | Cc1ccccc1NC(=O)c1ccccc1 | 99.1%
14 | Cc1cc(C(=O)Nc2nc(-c3ccccn3)cs2)ccc1[N+](=O)[O-] | 110%
15 | N/C(=N\OC(=O)c1cccc(Br)c1)c1ccccc1 | 121%
16 | O=C(Nc1nccs1)C(c1ccccc1)N1CCCCC1 (stereo not given) | 92%
17 | C=CCNC(=S)N/N=C(\C)c1cccc(OC)c1 | 96.4%
18 | O=[N+]([O-])c1cc(CN2CCN(c3cccc(C(F)(F)F)c3)CC2)c2cccnc2c1O | 117%
19 | COc1ccccc1/C=C/C=N/NC(=O)c1cccs1 | 96.5%
20 | O=C(Oc1ccnc2cc(Cl)ccc12)N1CCCCCC1 | 93.2%

Row | Structure (SMILES) | GFP response, % of DMSO
21 | O=C(c1ccc([N+](=O)[O-])o1)N1CCN(c2nc3c(F)cc(F)cc3s2)CC1 | 108%
22 | Cc1nn(Cc2ccccc2Cl)c(C)c1C(=O)NCc1ccco1 | 99.3%
23 | N#C/C(=C\c1ccccn1)c1nc2ccccc2s1 | 433%
24 | Cc1ccc(NC(=O)c2ccc([N+](=O)[O-])o2)cc1C | 105%
25 | O=C(N/N=C/c1ccc(-c2ccc(Br)cc2)o1)c1ccc2c(c1)OCO2 | 99.2%
26 | Cc1n[nH]c(C)c1N1C(=O)c2cccc3cc(Br)cc(c23)C1=O | 101%
27 | CC(C)(C)NC(=O)c1ccccc1-c1nc(-c2ccccc2Cl)no1 | 92%
28 | CCn1c(=O)c(C(=O)NCCc2ccccc2)c(O)c2ccccc21 | 99.3%
29 | O=C(O)Cn1cc(/C=C/[N+](=O)[O-])c2ccccc21 | 99.1%
30 | O=[N+]([O-])c1cc(C(F)(F)F)ccc1Sc1ccc2ccccc2n1 | 98.3%
31 | Cc1ccc(NC(=S)c2nc3ccccc3[nH]2)cc1 | 103%
32 | CCOc1ccc(C(C)=O)cc1N1C(=O)C2C3C=CC(O3)C2C1=O (stereo not given) | 110%
33 | O=C(CSc1nnc(-c2ccccn2)n1Cc1ccccc1)N1CCOCC1 | 105%
34 | Cc1cc(N2CCOCC2)n2nc(C)c(-c3ccccc3)c2n1 | 97.4%
35 | CCN(CC)CCN(C(=O)c1ccc2c(c1)CCCC2)c1nc2cc(OC)c(OC)cc2s1 | 102%
36 | COc1ccc(-c2ccc(CCC(=O)O)o2)cc1 | 97.2%
37 | COc1ccc(N2C(=O)C(Cl)=C(Nc3c(C)n(C)n(-c4ccccc4)c3=O)C2=O)cc1 | 87.2%
38 | Cn1ncc(N2CCN(S(=O)(=O)c3ccc(Br)cc3)CC2)c(Cl)c1=O | 101%
39 | O=C(CCc1ccccc1)NNC(=S)NC(=O)c1ccccc1 | 113%
40 | Cc1ccc(C(=O)OCC(=O)Nc2ccccc2Sc2ccccc2)cc1C | 103%

Same assay, conditions: S. cerevisiae CIT2-GFP strain, flow cytometry, 3 h; measured here: mother cell gate; at 10 µM; stronger effect = higher value

Row | Structure (SMILES) | GFP response, % of DMSO
41 | CCOC(=O)c1ccc(NC(=O)CCc2nc(-c3ccc(C)cc3)no2)cc1 | 93.2%
42 | Cc1cccc(N2C(=O)C(Cl)=C(Nc3c(C)n(C)n(-c4ccccc4)c3=O)C2=O)c1C | 98%
43 | Cc1noc2ncnc(Sc3ccc(Cl)cc3)c12 | 102%
44 | CCN(CC)c1ccc(/C=C/c2cccc[n+]2C)c(OC)c1 | 111%
45 | CC1=NOC(=O)/C1=C\c1ccc(-c2cc(Cl)ccc2Cl)o1 | 102%
46 | CCCN(c1ccccc1F)S(=O)(=O)c1cc(-c2cc(C)no2)ccc1OC | 95%
47 | COc1ccccc1-c1noc(CCC(=O)Nc2cccc(C)c2)n1 | 95.6%
48 | O=C(c1ccc([N+](=O)[O-])o1)N1CCN(c2nc3ccc(F)cc3s2)CC1 | 96.1%
49 | COc1ccc(Br)cc1/C=C/C(=O)c1ccc(NC(C)=O)cc1 | 96%
50 | CCOc1ccc(/C=C/C(=O)c2c(O)cc(C)oc2=O)cc1 | 92.6%
51 | CN1CCN(C(c2ccc(C(F)(F)F)cc2)c2ccc3cccnc3c2O)CC1 (stereo not given) | 94.4%
52 | O=C(NNC(=S)NC(=O)C12CC3CC(CC(C3)C1)C2)c1ccncc1 | 106%
53 | Cc1ccccc1NC(=O)c1ccccc1 | 97.3%
54 | Cc1cc(C(=O)Nc2nc(-c3ccccn3)cs2)ccc1[N+](=O)[O-] | 99.3%
55 | N/C(=N\OC(=O)c1cccc(Br)c1)c1ccccc1 | 140%
56 | O=C(Nc1nccs1)C(c1ccccc1)N1CCCCC1 (stereo not given) | 94.4%
57 | C=CCNC(=S)N/N=C(\C)c1cccc(OC)c1 | 93.3%
58 | O=[N+]([O-])c1cc(CN2CCN(c3cccc(C(F)(F)F)c3)CC2)c2cccnc2c1O | 131%
59 | COc1ccccc1/C=C/C=N/NC(=O)c1cccs1 | 97.7%
60 | O=C(Oc1ccnc2cc(Cl)ccc12)N1CCCCCC1 | 89.1%

Row | Structure (SMILES) | GFP response, % of DMSO
61 | O=C(c1ccc([N+](=O)[O-])o1)N1CCN(c2nc3c(F)cc(F)cc3s2)CC1 | 121%
62 | Cc1nn(Cc2ccccc2Cl)c(C)c1C(=O)NCc1ccco1 | 100%
63 | N#C/C(=C\c1ccccn1)c1nc2ccccc2s1 | 496%
64 | Cc1ccc(NC(=O)c2ccc([N+](=O)[O-])o2)cc1C | 96%
65 | O=C(N/N=C/c1ccc(-c2ccc(Br)cc2)o1)c1ccc2c(c1)OCO2 | 98.1%
66 | Cc1n[nH]c(C)c1N1C(=O)c2cccc3cc(Br)cc(c23)C1=O | 99.3%
67 | CC(C)(C)NC(=O)c1ccccc1-c1nc(-c2ccccc2Cl)no1 | 93.2%
68 | CCn1c(=O)c(C(=O)NCCc2ccccc2)c(O)c2ccccc21 | 98.2%
69 | O=C(O)Cn1cc(/C=C/[N+](=O)[O-])c2ccccc21 | 99.7%
70 | O=[N+]([O-])c1cc(C(F)(F)F)ccc1Sc1ccc2ccccc2n1 | 93.3%
71 | Cc1ccc(NC(=S)c2nc3ccccc3[nH]2)cc1 | 99.3%
72 | CCOc1ccc(C(C)=O)cc1N1C(=O)C2C3C=CC(O3)C2C1=O (stereo not given) | 104%
73 | O=C(CSc1nnc(-c2ccccn2)n1Cc1ccccc1)N1CCOCC1 | 105%
74 | Cc1cc(N2CCOCC2)n2nc(C)c(-c3ccccc3)c2n1 | 98.1%
75 | CCN(CC)CCN(C(=O)c1ccc2c(c1)CCCC2)c1nc2cc(OC)c(OC)cc2s1 | 98%
76 | COc1ccc(-c2ccc(CCC(=O)O)o2)cc1 | 101%
77 | COc1ccc(N2C(=O)C(Cl)=C(Nc3c(C)n(C)n(-c4ccccc4)c3=O)C2=O)cc1 | 87.5%
78 | Cn1ncc(N2CCN(S(=O)(=O)c3ccc(Br)cc3)CC2)c(Cl)c1=O | 97.3%
79 | O=C(CCc1ccccc1)NNC(=S)NC(=O)c1ccccc1 | 100%
80 | Cc1ccc(C(=O)OCC(=O)Nc2ccccc2Sc2ccccc2)cc1C | 105%
